Our source for the normalized growth values is the supplement of paper PMC6331611.

The structures appear in SMILES notation. ± gives the standard deviation of the averaged measurements. Whole data set: some 1,600 compounds, median “normalized growth (OD600, IQM-normalized) in LPM” near 1, cut for the lowest 2% near 0.014. The full list was thinned out, with the lowest values kept by preference.

The subject of the assay is Salmonella enterica serovar Typhimurium SL1344. Kind of assay: normalized growth (OD600, IQM-normalized) in LPM (fraction of plate interquartile mean); higher = more bacterial growth (less inhibition). The settings on record: LPM pH 5.8; 10 µM; 16 h.
The compound `C/C=C(/C(=C/C)c1ccc(O)cc1)c1ccc(O)cc1` returned a normalized growth of 1.04 ± 0.035.
The result for `O=C1C(CC[S+]([O-])c2ccccc2)C(=O)N(c2ccccc2)N1c1ccccc1` (stereo not drawn) reads 1.097 ± 0.0059.
`Cc1cc(NS(=O)(=O)c2ccc(N)cc2)no1`: the normalized growth was 1.01 ± 0.022.
`CC(C)(O)c1ccccc1CC[C@@H](SCC1(CC(=O)O)CC1)c1cccc(/C=C/c2ccc3ccc(Cl)cc3n2)c1` returned a normalized growth of 1 ± 0.023.
With `CNC(=C[N+](=O)[O-])NCCSCc1csc(CN(C)C)n1`, the normalized growth is 1.15 ± 0.28.
For `O=C(O)P(=O)(O)O` the value was 0.953 ± 0.027; for `O=C(O)c1ccc(S(=O)(=O)N(Cl)Cl)cc1`, 0.999 ± 0.013.
The result for `CCN(CC)CCOc1ccc(C(=C(Cl)c2ccccc2)c2ccccc2)cc1` reads 1.07 ± 0.023.
For `CCCCC(=O)N(Cc1ccc(-c2ccccc2-c2nnn[nH]2)cc1)[C@H](C(=O)O)C(C)C` the value was 0.845 ± 0.034; for `Clc1ccccc1CN1CCc2sccc2C1`, 1.02 ± 0.037; for `CO/N=C(\C(=O)N[C@@H]1C(=O)N2C(C(=O)O)=C(C[N+]3(C)CCCC3)CS[C@H]12)c1csc(N)n1`, 0.0232 ± 0.0056.
`C[C@@H](O)CN(CCN(C[C@@H](C)O)C[C@@H](C)O)C[C@@H](C)O` came in with a normalized growth of 1.17 ± 0.054.
For `CC(C)(S)[C@@H](N)C(=O)O` the value was 1.083 ± 0.0063; for `O=c1[nH]cnc2c1ncn2[C@@H]1O[C@H](CO)[C@@H](O)[C@H]1O`, 1.13 ± 0.034; for `O=C(COc1ccc(Cl)cc1)N1CCN(Cc2ccc3c(c2)OCO3)CC1`, 0.928 ± 0.019.
The result for `CC(=O)Nc1ccc(S(=O)(=O)c2ccc(NC(C)=O)cc2)cc1` reads 0.889 ± 0.067.
The compound `CC[C@H](C)[C@H](N)C1=N[C@H](C(=O)N[C@@H](CC(C)C)C(=O)N[C@H](CCC(=O)O)C(=O)N[C@H](C(=O)N[C@H]2CCCCNC(=O)[C@H](CC(N)=O)NC(=O)[C@@H](CC(=O)O)NC(=O)[C@H](Cc3cnc[nH]3)NC(=O)[C@@H](Cc3ccccc3)NC(=O)[C@H]([C@@H](C)CC)NC(=O)[C@@H](CCCN)NC2=O)[C@@H](C)CC)CS1` yielded a normalized growth of 1.06 ± 0.043.
The result for `O=C(O)c1cn(C2CC2)c2cc(N3CCNCC3)c(F)cc2c1=O` reads 0.0145 ± 0.0063.
The result for `CC(=O)Nc1ncc([N+](=O)[O-])s1` reads 0.899 ± 0.018.
The result for `O=C(O)c1cn(-c2ccc(F)cc2)c2cc(N3CCNCC3)c(F)cc2c1=O` reads 0.0341 ± 0.0073.
The compound `O=S(=O)(O)CCSSCCS(=O)(=O)O` displayed a normalized growth of 1.02 ± 0.069.
`CCCCCCOc1ccccc1C(N)=O` returned a normalized growth of 1.01 ± 0.048.
The result for `OC[C@H]1O[C@@H](O[C@H]2[C@H](O)[C@@H](O)C(O)O[C@@H]2CO)[C@H](O)[C@@H](O)[C@H]1O` (stereo partly drawn) reads 1.14 ± 0.057; that for `CCC(=O)c1c(O)cc(O)cc1O`, 1.09 ± 0.016; that for `CCn1cc(C(=O)O)c(=O)c2cc(F)c(N3CCNCC3)nc21`, 0.0514 ± 0.033.
`CN(N=O)C(=O)N[C@H]1C(O)O[C@H](CO)[C@@H](O)[C@@H]1O` (mixture of isomers): the normalized growth came to 0.929 ± 0.021.
For `CC(O)(CC(=O)O)CC(=O)O` the value was 0.921 ± 0.018.
As to `CC(=O)NCCCS(=O)(=O)O`, the normalized growth was determined as 0.949 ± 0.11.
The result for `C=C1c2cccc(O)c2C(=O)C2=C(O)[C@]3(O)C(=O)C(C(N)=O)=C(O)[C@@H](N(C)C)[C@@H]3[C@@H](O)[C@H]12` reads 0.0154 ± 0.00028; that for `O=C1c2ccccc2C(=O)C1c1ccc(Br)cc1`, 0.935 ± 0.066; that for `Cl.N=C(N)NCCC[C@H](N)C(=O)O`, 1 ± 0.042.
Compound `Cc1cc2nc3c(=O)[nH]c(=O)nc-3n(CC(O)C(O)C(O)COP(=O)(O)O)c2cc1C` (stereo not drawn) gave a normalized growth of 0.822 ± 0.056.
For `CN(C)[C@@H]1C(O)=C(C(N)=O)C(=O)[C@@]2(O)C(O)=C3C(=O)c4c(O)cccc4[C@@](C)(O)[C@H]3C[C@@H]12`, the normalized growth was 0.0127 ± 0.00026.
The result for `CCOC(=O)CCC(=O)O[C@H]1[C@H](O[C@@H]2[C@@H](C)[C@H](O[C@H]3C[C@@](C)(OC)[C@@H](O)[C@H](C)O3)[C@@H](C)C(=O)O[C@H](CC)[C@@](C)(O)[C@H](O)[C@@H](C)C(=O)[C@H](C)C[C@@]2(C)O)O[C@H](C)C[C@@H]1N(C)C` reads 1.14 ± 0.045; that for `C=CC[C@@H]1/C=C(\C)C[C@H](C)C[C@H](OC)[C@H]2O[C@@](O)(C(=O)C(=O)N3CCCC[C@H]3C(=O)O[C@H](/C(C)=C/[C@@H]3CC[C@@H](O)[C@H](OC)C3)[C@H](C)[C@@H](O)CC1=O)[C@H](C)C[C@@H]2OC`, 0.857 ± 0.044.
For `CC(=O)NC(Cc1ccccc1)C(=O)O` (stereo not drawn) the value was 0.957 ± 0.064.
For `CN(C)c1cc(NC(=O)CNC(C)(C)C)c(O)c2c1C[C@H]1C[C@H]3[C@H](N(C)C)C(O)=C(C(N)=O)C(=O)[C@@]3(O)C(O)=C1C2=O` the value was 0.962 ± 0.053.
Compound `O=[N+]([O-])c1ccc(O)c2ncccc12` returned a normalized growth of 0.00762 ± 0.00015.
